# KCNQ2 enhance = enhances the rat KCNQ2 potassium channel; AID 2239; CHO-K1 KCNQ2, FluxOR thallium flux fluorescence; stronger effect = higher value; O88943; B-score at 10 µM; hit rate 0.54% among 310,000;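 active = fluorescence ratio B-score at least 3 SD of library B-scores, with initial fluorescence B-score within 3 of them, cut at about 5.3 in these data; same plate scores as AID 2156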;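 note: B-score of peak minus minimum over baseline fluorescence ratio after K+ and Tl+ stimulus; positive B-score means potentiation of KCNQ2 with more thallium influx and brighter signal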
# KCNQ2 inh = KCNQ2 (rat) channel inhibition; O88943; CHO-K1 KCNQ2, FluxOR thallium flux, 20 min; stronger effect = lower value; B-score at 10 µM; hit rate 1.1% among 310,000; AID 2156;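 active = fluorescence ratio B-score at most minus 3 library SDs, with starting brightness B-score within 2 library SDs, cut at about -5.5 in these data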
# Kir21 confirm = confirmation of mouse Kir2.1 potassium channel inhibitors; Tl flux remaining, % of negative control (stronger effect = lower value), % at 10 µM; Kir2.1-expressing cells, FluxOR thallium flux fluorescence; stronger effect = lower value; hit rate 41% among 2,300; shares compounds with KCNQ2 enhance;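 active = Primary-screen hit whose thallium flux fell at least 3 control SD below untreated wells in both duplicates, with normal baseline fluorescence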;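 note: 0% = blank wells without stimulus and 100% = stimulated no-compound controls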
# HEK293 Tl flux = alters thallium flux in parental HEK293 cells, Kir2.1 counter-screen | FluxOR thallium flux fluorescence; 0% = unstimulated blank wells | hit rate 19% among 2,300 | shares compounds with KCNQ2 enhance | FluxOR signal as % of negative control (100 = no effect), % at 10 µM;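 active = dye signal at least 3 control SD above or below untreated wells in both duplicates, raw fluorescence within 3, either direction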;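 note: percent is based on the flux ratio of peak minus minimum fluorescence over baseline F0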
# CHO-K1 ctr = counter-screen for KCNQ2 potentiators: effect in parental CHO-K1 cells; shares compounds with KCNQ2 enhance; FluxOR thallium flux fluorescence; zero = vehicle mean+3SD, 100% = vehicle-minus-blank window; activity increase over 3SD of controls, % at 10 µM; hit rate 43% among 1,200; AID 2282;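 active = signal rise of at least 3 SD above the untreated control mean, in both duplicate wells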;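 note: counter screen of KCNQ2 potentiator hits so any rise reflects channel-independent effects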
# KCNQ1 sel pot = tests whether KCNQ2 potentiators also act on human KCNQ1 | activation over 3SD threshold, % at 10 µM | CHO KCNQ1 stable, FluxOR thallium flux fluorescence; beyond 3SD, as % of vehicle-control signal | shares compounds with KCNQ2 enhance | hit rate 28% among 1,200;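 active = fluorescence ratio rise of at least 3 SD of vehicle wells above their mean, in both replicate wells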;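 note: 0% = vehicle mean plus 3 SD and 100% = vehicle minus unstimulated blank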
# KCNQ2 pot conf = confirmation of rat KCNQ2 potassium channel potentiators; shares compounds with KCNQ2 enhance; hit rate 68% among 1,200; potentiation, less the hit threshold, % at 10 µM; CHO-KCNQ2 cells, FluxOR thallium flux fluorescence;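 active = fluorescence ratio rising 3 SD or more over the vehicle control mean in both replicates, plus primary screen hit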;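 note: peak minus minimum thallium fluorescence divided by baseline after K/Tl stimulus; 0% = vehicle mean plus 3 SD and 100% = vehicle minus unstimulated blank difference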
# Kir2-1 sel = mouse Kir2.1 off-target activity of KCNQ2 potentiators. HEK293 Kir2.1, FluxOR thallium flux fluorescence. activity over 3SD threshold, % at 10 µM. hit rate 2% among 1,200. shares compounds with KCNQ2 enhance;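 active = fluorescence ratio rise of at least 3 SD above the vehicle-control mean, seen in both replicates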;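 note: 0% = vehicle mean plus 3 SD and 100% = vehicle minus no-stimulus blank window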
# KCNQ2 W236L pot = rat KCNQ2 W236L mutant potentiation by KCNQ2 potentiators. shares compounds with KCNQ2 enhance. CHO KCNQ2-W236L, automated patch clamp current. current increase over 3SD of negative controls (%), stronger effect = higher value, % at 25 µM. hit rate 10% among 940. AID 2558;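 active = current increase at least 3 SD of the untreated controls above them in both duplicate recordings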
# Target sequence (O88943 whole entry W236L, looked up): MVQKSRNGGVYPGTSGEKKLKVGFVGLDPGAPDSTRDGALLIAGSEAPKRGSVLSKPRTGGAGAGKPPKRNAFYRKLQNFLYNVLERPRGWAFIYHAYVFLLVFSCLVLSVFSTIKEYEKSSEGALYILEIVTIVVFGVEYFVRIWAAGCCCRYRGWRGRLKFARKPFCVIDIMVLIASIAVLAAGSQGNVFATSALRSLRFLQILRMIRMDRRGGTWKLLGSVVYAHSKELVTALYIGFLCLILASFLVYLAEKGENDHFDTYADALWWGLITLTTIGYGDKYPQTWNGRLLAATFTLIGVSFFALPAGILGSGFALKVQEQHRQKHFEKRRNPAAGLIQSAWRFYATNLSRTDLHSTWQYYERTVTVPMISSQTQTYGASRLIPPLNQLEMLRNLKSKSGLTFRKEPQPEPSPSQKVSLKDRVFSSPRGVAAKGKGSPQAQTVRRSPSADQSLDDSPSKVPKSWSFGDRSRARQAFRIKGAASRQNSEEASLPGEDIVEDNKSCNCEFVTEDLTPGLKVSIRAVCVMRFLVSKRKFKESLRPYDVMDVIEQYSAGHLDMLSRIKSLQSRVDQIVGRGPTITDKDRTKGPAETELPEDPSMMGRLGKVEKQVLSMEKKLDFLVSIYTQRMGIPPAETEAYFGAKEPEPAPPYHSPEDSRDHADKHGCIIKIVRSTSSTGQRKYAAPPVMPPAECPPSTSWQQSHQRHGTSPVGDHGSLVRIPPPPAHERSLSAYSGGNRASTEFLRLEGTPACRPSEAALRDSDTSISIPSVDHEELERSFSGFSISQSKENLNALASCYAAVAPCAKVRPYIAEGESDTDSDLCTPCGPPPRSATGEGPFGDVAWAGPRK
# * = called active by the depositor; i = inactive; · = no result given. The list is not random: actives were taken first. Their share in the collection is about 1.6%.
SMILES,KCNQ2 enhance,KCNQ2 inh,Kir21 confirm,HEK293 Tl flux,others
CCN(Cc1ccccc1)Cc1ccc(OCc2ccccc2)c(OC)c1,·,i,·,·,
COc1ccc(F)cc1S(=O)(=O)N1CCN(c2ccccn2)CC1,·,i,·,·,
c1ccc(CSc2nnc(-c3cccs3)n2Cc2ccco2)cc1,-6.01,-6.01*,65.0%*,i,
CCC(=O)N1CCc2cc(S(=O)(=O)NC(Cc3ccccc3)C(=O)O)ccc21 (stereo not drawn),1.41,i,·,·,
CC(=O)c1ccc(N(C(=O)CNC(=O)c2cccs2)C(C(=O)NCC2CCCO2)c2ccccc2)cc1 (stereo not drawn),0.47,i,·,·,
Oc1c(Br)cc(Br)cc1C=Nc1cccc2ncccc12,13.8*,i,i,i,CHO-K1 ctr=-16.6;KCNQ1 sel pot=-17.7;KCNQ2 pot conf=-10.1;Kir2-1 sel=-22.9;KCNQ2 W236L pot=i
Cn1c(=O)c2c(SCC(=O)c3ccccc3)nc(C3CC3)nc2n(C)c1=O,5.4*,i,i,i,CHO-K1 ctr=84.2*;KCNQ1 sel pot=-14.4;KCNQ2 pot conf=2.4*;Kir2-1 sel=-23.9;KCNQ2 W236L pot=i
COc1ccc(CCN(C)C2CCCN(S(=O)(=O)c3ccccc3F)C2)cc1OC (stereo not drawn),·,i,·,·,
COc1ccccc1C(=O)NCCCNC(=O)c1ccccn1,·,i,·,·,
CC(=O)n1cc(N(C(=O)CCl)c2ccc([N+](=O)[O-])cc2)c2ccccc21,·,i,·,·,
Fc1ccc(-c2n[nH]c(=S)c3ccccc23)cc1,·,i,·,·,
O=C(OCC(=O)N(CCc1ccccc1)Cc1ccccc1)c1cc(S(=O)(=O)N2CCOCC2)ccc1F,·,i,·,·,
O=S(=O)(Nc1nc(-c2sccc2Cl)cs1)c1cc(Cl)ccc1Cl,18.8*,i,i,339.0%*,CHO-K1 ctr=17.3*;KCNQ1 sel pot=-20.6;KCNQ2 pot conf=149.0*;Kir2-1 sel=-24.8;KCNQ2 W236L pot=i
COc1ccccc1C(=O)N1CCN(C(=O)c2oc3ccc(C)cc3c2C)CC1,·,i,·,·,
Cc1cccc(/C=C2/S/C(=N/N=C3\CC4CCC3(C)C4(C)C)NC2=O)c1 (stereo not drawn),20.6*,i,i,i,CHO-K1 ctr=-17.3;KCNQ1 sel pot=-25.8;KCNQ2 pot conf=-6.0;Kir2-1 sel=-19.2;KCNQ2 W236L pot=i
O=C(COc1ccc(Br)cc1Cl)NC(=S)N1CCc2ccccc21,1.28,i,·,·,
COCCn1c(SC(C)C(=O)NCC2CCCO2)nc2sc3c(c2c1=O)CCC3 (stereo not drawn),·,i,·,·,
CCc1nc2sc3c(c2c(=O)n1NC(=O)CCl)CCCC3,5.72*,i,i,i,CHO-K1 ctr=-1.4;KCNQ1 sel pot=-8.2;KCNQ2 pot conf=-2.8;Kir2-1 sel=-31.4;KCNQ2 W236L pot=i
COc1ccc(-c2noc(-c3ccccc3F)n2)cc1,0.05,i,·,·,
O=[N+]([O-])c1ccccc1COc1ccc(Cl)c2cccnc12,·,i,·,·,
COc1ccc(C(C(=O)NC(C)(C)C)N(CCC(C)C)C(=O)CCC(=O)Nc2cc(C)on2)cc1 (stereo not drawn),·,i,·,·,
CN1CCc2c(n(CC(O)CNCc3ccccc3)c3ccccc23)C1=O (stereo not drawn),·,i,71.5%*,i,
COc1ccccc1C1(CC(=O)O)CCOC(C(C)C)C1 (stereo not drawn),·,i,·,·,
CCOc1cc(Br)c(CC(=O)NC2CCCCCC2)cc1OCC,13.6*,i,i,i,CHO-K1 ctr=1.1*;KCNQ1 sel pot=14.3*;KCNQ2 pot conf=14.8*;Kir2-1 sel=-34.0;KCNQ2 W236L pot=i
Cc1ccc2c(c1)N(C(=O)CCC(=O)NCc1ccccc1)CC(C)O2 (stereo not drawn),·,i,·,·,
SMILES,KCNQ2 enhance,KCNQ2 inh,Kir21 confirm,HEK293 Tl flux,others
CCCc1cc(=O)[nH]c(SCC(=O)Nc2ccc(Br)cc2Br)n1,0.99,i,·,·,
Cc1ccc(S(=O)(=O)NCc2ccccc2)cc1C(=O)N1CCCCC1,1.65,i,·,·,
CN1CCc2c(sc(/N=C/c3cc(C(C)(C)C)ccc3O)c2C#N)C1,11.1*,i,i,i,CHO-K1 ctr=-8.2;KCNQ1 sel pot=-16.8;KCNQ2 pot conf=-14.7;Kir2-1 sel=-34.2
Cc1onc(-c2ccccc2)c1C(=O)NC(=S)Nc1sc2c(c1C#N)CCCC2,2.63,i,·,·,
Cc1cccn2c(=O)c3cc(S(=O)(=O)c4ccc(Br)cc4)c(=N)n(C4CCCC4)c3nc12,0.14,i,i,i,
CCCCn1c(N)c(N(CCOC)C(=O)COC(=O)CCOc2ccccc2)c(=O)[nH]c1=O,·,i,i,i,
CCc1cccc(NS(=O)(=O)c2c(C)[nH]c(=O)[nH]c2=O)c1,·,i,·,·,
O=C(NC(=S)N1CCN(c2ccc(Cl)cc2[N+](=O)[O-])CC1)c1ccco1,·,i,·,·,
O=C(CSc1ccc(Br)cc1)NCC(c1cccs1)N1CCOCC1 (stereo not drawn),6.81*,i,·,·,CHO-K1 ctr=-20.3;KCNQ1 sel pot=-4.2;KCNQ2 pot conf=7.9*;Kir2-1 sel=-58.3;KCNQ2 W236L pot=i
COc1ccccc1-c1cc(C(=O)N2CCc3ccccc3C2)c2ccccc2n1,·,i,·,·,
Cc1ccc(NC(=O)CN2C(=O)NC3(CCCCC3C)C2=O)cc1S(=O)(=O)N1CCCCC1 (stereo not drawn),0.3,i,·,·,
Cc1ccccc1-n1ccnc1SCC(=O)NCc1ccco1,0.03,i,·,·,
O=C(O)c1cc(S(=O)(=O)NC(CO)C(O)c2ccc([N+](=O)[O-])cc2)ccc1Br (stereo not drawn),·,i,·,·,
Clc1ccc(-c2cc(C3CCNCC3)[nH]n2)cc1,·,i,38.5%*,i,
CCn1c(Sc2ccc(N)cc2Cl)nc2ccccc21,·,i,75.5%*,i,
COc1ccc(Cl)cc1NC(=O)NN1CCN(C)CC1,0.88,i,·,·,
CC1(c2ccc([N+](=O)[O-])c(CS(=O)(=O)c3ccccc3)c2)OCCO1,0.01,i,·,·,
O=C(CSc1nnc(-c2ccccc2Cl)o1)N1CCOCC1,·,i,·,·,
COc1ccc(Nc2nc(N3CCCC3)c3ccccc3n2)cc1,0.61,i,21.0%*,i,
COc1ccc(C(=O)N/C(=C\c2ccco2)C(=O)OCc2ccco2)cc1,1.31,i,·,·,
CC(=O)Nc1sc2c(c1C(c1ccccc1Cl)N1CCN(CCO)CC1)CCCC2 (stereo not drawn),5.29*,i,·,·,CHO-K1 ctr=-35.7;KCNQ1 sel pot=-18.3;KCNQ2 pot conf=37.7*;Kir2-1 sel=-62.2;KCNQ2 W236L pot=i
CCCCn1c(-c2csc(CC)c2)n[nH]c1=S,1.94,i,·,·,
C/C=C/c1ccc(OCC(O)CN2CCCCC2CC)c(OC)c1 (stereo not drawn),·,i,·,·,
O=C1NC(=S)SC1=C1CCCCCC1,23.1*,i,i,357.0%*,CHO-K1 ctr=39.5*;KCNQ1 sel pot=7.2*;KCNQ2 pot conf=57.2*;Kir2-1 sel=-25.8;KCNQ2 W236L pot=i
N#Cc1ccc(NC(=O)Cn2cnc(S(=O)(=O)N3CCCCC3)c2)cc1,·,i,·,·,
COC(=O)n1c(=S)oc2cc(Cl)ccc21,8.36*,i,i,i,CHO-K1 ctr=27.5*;KCNQ1 sel pot=-18.0;KCNQ2 pot conf=-10.1;Kir2-1 sel=-26.5;KCNQ2 W236L pot=i
COc1ccccc1C1c2ccc3ccccc3c2Oc2ncn(CCN(C)C)c(=N)c21 (stereo not drawn),·,i,·,·,
O=C(NC(=S)Nc1nc2ccc(F)cc2s1)c1ccco1,13.4*,i,i,i,CHO-K1 ctr=-16.1;KCNQ1 sel pot=-33.3;KCNQ2 pot conf=26.0*;Kir2-1 sel=-32.9;KCNQ2 W236L pot=i
CC(NC(=O)COC(=O)/C=C/c1ccc(Cl)cc1)c1ccccc1 (stereo not drawn),0.39,i,·,·,
